# Bioassay records: PubChem, several laboratories
# MEKK2 mut-MEK5: MEK5 binding signal on mutant MEKK2 PB1, primary screen, biochemical, multiplex bead flow cytometry, Alexa488-MEK5. Alexa488-MEK5 binding to MEKK2 mutant. 290,000 compounds, 0.35% hits. percent response, % at 10 µM; in the data active = percent response above about 24%, passing the limit was not always enough
# UBC13 polyUb: UBC13 polyubiquitin chain formation inhibitors, primary screen, biochemical, TR-FRET, uHTS. Ubiquitin-conjugating enzyme E2 N (Homo sapiens), P61088. inhibition, % at 20 µM. 330,000 compounds, 0.47% hits; in the data active = inhibition above about 45%, passing the limit was not always enough; inconclusive = no clear call, values can overlap the other calls
# MEKK2 WT-MEK5: modulators of MEK5 binding to wildtype MEKK2, primary screen, biochemical, multiplex bead flow cytometry, Alexa488-MEK5. Alexa488-MEK5 binding to MEKK2 WT; actives lie on both sides. binding response (% of control), % at 10 µM. 290,000 compounds, 1.1% hits. AID 1531, 2009; in the data active = binding response below about 67% or above about 130%; inconclusive = no clear call, values can overlap the other calls; inactive = in between
# Rce1 inh: yeast Rce1p protease inhibitors, primary screen, biochemical, fluorescence, cell-free homogeneous; CAAX prenyl protease 2 (Saccharomyces cerevisiae (strain ATCC 204508 / S288c)), Q03530; yeast membranes, quenched prenylated peptide cleavage fluorescence; calls only; 290,000 compounds, 0.27% hits;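 active = fall in fluorescence gain of 50% or more versus controls, with final raw signal at or below 3038400; inconclusive = same 50% fall but final raw signal above 3038400; inactive = fall in fluorescence gain under 50%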;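 note: plate controls were neutral control wells for no effect and wells lacking membranes for full effect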
# Target sequence (Q03530 whole entry, looked up): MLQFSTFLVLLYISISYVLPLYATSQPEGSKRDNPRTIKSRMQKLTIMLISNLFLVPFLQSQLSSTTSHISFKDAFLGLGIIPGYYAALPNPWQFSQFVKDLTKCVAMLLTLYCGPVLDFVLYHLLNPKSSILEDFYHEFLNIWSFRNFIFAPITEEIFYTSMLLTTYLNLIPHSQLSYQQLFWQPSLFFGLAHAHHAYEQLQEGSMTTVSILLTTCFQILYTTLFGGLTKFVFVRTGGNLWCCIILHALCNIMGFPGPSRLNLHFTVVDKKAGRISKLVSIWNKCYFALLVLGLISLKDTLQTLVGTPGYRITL
# MEKK3 PB1 HTS: modulators of MEKK3-MEK5 PB1 binding, primary screen, biochemical, wildtype MEKK3, multiplex bead flow cytometry, Alexa488-MEK5 | AID 1529, 2009 | 290,000 compounds, 1.4% hits | Mitogen-activated protein kinase kinase kinase 3 (Homo sapiens), Q99759 | binding response (% of control), % at 10 µM | bead-based flow cytometry, Alexa488-MEK5 binding to MEKK3; actives lie on both sides; 0 = blocked by unlabeled MEK5, 100 = vehicle;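 active = binding response more than 3 SD above or below the average of its plate-row segment, actives on both sides; inconclusive = wells at one plate position flagged as instrument error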;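 note: Alexa488 bead fluorescence after subtracting the streptavidin-only scavenger bead signal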
# Casp3 counter: CASP3 inhibitor validation, counterassay for project on UBE2N polyubiquitination blockers, biochemical, one dose; shares compounds with UBC13 polyUb; Recombinant caspase-3, Caspase-Glo 3/7 luminescence, 60 min; inhibition, % at 20 µM; 1,400 compounds, 4% hits; AID 488856, 2010;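 active = mean inhibition across replicates above about 26%, limit read from the data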;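 note: plate controls were DMSO with caspase-3 for no effect and DMSO wells lacking enzyme for full effect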
# Target sequence (P42574 whole entry, looked up): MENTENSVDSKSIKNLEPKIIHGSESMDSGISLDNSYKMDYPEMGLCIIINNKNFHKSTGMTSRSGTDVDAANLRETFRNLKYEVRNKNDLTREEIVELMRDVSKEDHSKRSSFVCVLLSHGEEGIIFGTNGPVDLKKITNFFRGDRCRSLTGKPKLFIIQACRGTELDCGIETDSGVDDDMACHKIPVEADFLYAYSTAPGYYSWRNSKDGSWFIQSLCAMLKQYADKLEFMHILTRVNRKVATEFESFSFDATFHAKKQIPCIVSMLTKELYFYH
# UBC13 conf: UBC13 polyubiquitination inhibitors, single-point retest, confirmation, biochemical, TR-FRET, single concentration; 1,400 compounds, 68% hits; shares compounds with UBC13 polyUb; inhibition, % at 10 µM; in the data active = inhibition above about 45%; inconclusive = no clear call, values can overlap the other calls
# An asterisk follows results filed as active; i = inactive; ? = inconclusive; nt = not tested or not shown; + = active, no number. Rows were chosen to be rich in hits. Some 2.5% of all compounds tested hit in one or more screens of this group.
SMILES,MEKK2 mut-MEK5,UBC13 polyUb,MEKK2 WT-MEK5,Rce1 inh,MEKK3 PB1 HTS,Casp3 counter,UBC13 conf
COc1ccc(C(=O)NCCN2CCCC2)cc1,3,0,114,i,106,nt,nt
COC(=O)c1cc(S(=O)(=O)Nc2cc(OC)cc(OC)c2)c[nH]1,8,6,102,i,104,nt,nt
Cc1ccc(Nc2nc(-c3ccc(S(=O)(=O)N4CCCC4)cc3)cs2)cc1C,-2,8,103,i,103,nt,nt
Cc1nc(-c2ccccn2)nc(SCC(=O)c2ccccc2)c1Cl,20,5,110,i,122,nt,nt
S=C(NCCc1ccccc1)NCCc1ccccc1,-2,-6,91,i,65,nt,nt
Cn1c(SCC(=O)NCCc2ccccc2)ncc(C(=O)Nc2ccccc2)c1=O,nt,46*,nt,i,nt,94*,40
NCCCC[C@@H]1NC(=O)c2cc([N+](=O)[O-])cc(F)c2NCCCC[C@@H](C(N)=O)NC(=O)[C@H](CCC(N)=O)NC1=O,9,74*,98,i,94,1,56*
Cc1ccc2cc3c(nc2c1)N(c1ccccc1)CC3,-2,46*,99,i,100,0,32
COc1ccccc1NC(=O)c1cc(S(=O)(=O)NCc2ccccc2)ccc1F,-10,63*,90,i,95,0,75*
CCOC(=O)c1c(C)n(-c2ccc(OC)cc2)c2ccc(O)c(CN(C)C)c12,15,29,117,i,100,nt,nt
O=C1NC(=O)C2(CCCCCCCCCCC2)N1,5,3,105,i,102,nt,nt
COc1cc(/C=N/NC(=O)CSCc2ccc([N+](=O)[O-])cc2)cc(OC)c1OC,0,86*,97,nt,101,0,103*
C=CCn1c(=O)c(C(=O)Nc2ccc(C)cn2)c(O)c2ccccc21,4,55*,109,i,107,3,30
CCC[C@@H](CN1CCC[C@H]1CN1C(N)=NC[C@@H]1Cc1ccccc1)N1C[C@@H]([C@H](C)CC)N(CCCC2CCCC2)C1=N,nt,91*,nt,nt,nt,2,85*
O=C(CC1C(=O)NCCN1Cc1ccc(F)cc1)NCCCn1cccn1 (stereo unspecified),-8,2,97,i,106,nt,nt
CC(COc1ccc(C(C)C)cc1)NC(=O)c1ccc(Br)o1 (stereo unspecified),2,-5,100,i,96,nt,nt
COc1ccc(-c2c(NC(=O)c3ccco3)n(C)c3ccccc3c2=O)cc1,5,-7,100,i,82,nt,nt
COc1ccc(/C=N/NC(=O)CSCc2ccc([N+](=O)[O-])cc2)cc1OC,4,79*,115,i,111,1,71*
O=C1c2cccc3cccc(c23)C(=O)N1Nc1ccccc1,-7,52*,95,i,99,-1,43
Clc1nc(-c2cccnc2)nc2scc(-c3ccccc3)c12,-2,10,94,i,95,nt,nt
CCCc1c(O)c2ccccc2n(-c2ccccc2)c1=O,6,3,106,i,102,nt,nt
COc1ccccc1C(=O)N=c1sc2c(C)ccc(OC)c2n1C,1,48*,96,i,102,73*,?
C#CCOCCOCCOCCNc1nc(N2CCN(C(=O)CCCCCCCCCCNC(=O)[C@@H](CCC(=O)O)n3cc(CCCCCN)nn3)CC2)nc(N2CCN(C(=O)CCCCCCCCCCNC(=O)[C@H](CO)n3cc(CCCSC)nn3)CC2)n1,nt,84*,nt,nt,nt,-2,40
CCC[C@@H](CN1CCC[C@H]1CN1C(N)=NC[C@H]1CC(C)C)N1C[C@@H](Cc2ccccc2)N(CCCC2CCCC2)C1=N,nt,77*,nt,nt,nt,-1,83*
N#Cc1ccsc1NC(=O)CN1CCCCCC1,2,2,100,i,100,nt,nt
SMILES,MEKK2 mut-MEK5,UBC13 polyUb,MEKK2 WT-MEK5,Rce1 inh,MEKK3 PB1 HTS,Casp3 counter,UBC13 conf
CCN1CCN(c2cc(C)c3cc(NC(=O)c4cccc(OC)c4)ccc3n2)CC1,-1,12,122,i,104,nt,nt
CC(=O)Nc1cccc(C(=O)N2CCC(n3nccc3NC(=O)CC(C)C)CC2)c1,4,-7,104,i,102,nt,nt
O=C(O)c1cc2cccc(S(=O)(=O)N3CCCCC3)c2cc1O,-3,15,98,i,99,nt,nt
Cc1ccc(S(=O)(=O)N2CCCC(C(=O)NNCC(=O)Nc3cc(F)ccc3F)C2)cc1 (stereo unspecified),0,48*,101,i,100,3,33
CCC(=O)N1c2ccc(C)cc2C2=NNC(=S)NC21O (stereo unspecified),9,47*,106,i,103,3,-13
CC(=O)Nc1ccc(S(=O)(=O)NCCC(=O)OCC(=O)NNC(=O)c2ccccc2)cc1,nt,-8,nt,i,nt,nt,nt
Cc1ccc([C@@H]2[C@@H]3C(=O)N(C)C(=O)[C@@H]3[C@]3(Cc4ccccc4)C(=O)N(Cc4ccccn4)CC(=O)N23)o1,4,1,98,i,102,nt,nt
Cc1ccc(SCC(=O)OCC(=O)N(CC(C)C)c2c(N)n(Cc3ccccc3)c(=O)[nH]c2=O)c(C)c1,nt,-8,nt,i,nt,nt,nt
CCc1ccccc1N1C(=O)C2C3C=CC(CC3)C2C1=O (stereo unspecified),4,3,106,i,103,nt,nt
CCC[C@@H](CN1CCC[C@H]1CN1C(N)=NC[C@H]1CC(C)C)N1C[C@@H]([C@H](C)CC)N(CCc2ccc(Cl)c(Cl)c2)C1=N,nt,82*,nt,nt,nt,-4,80*
CCC1(C)NC(=O)N(CC(=O)N2CCC(Cc3ccccc3)CC2)C1=O (stereo unspecified),nt,64*,nt,nt,nt,2,35
Cc1cc(C)c2sc(N(CCCN(C)C)C(=O)c3ccc(S(=O)(=O)N(C)Cc4ccccc4)cc3)nc2c1,nt,96*,nt,i,nt,2,115*
CCC[C@@H](CN1CCC[C@H]1CN1C(N)=NC[C@@H]1Cc1ccccc1)N1C[C@@H](Cc2ccccc2)N(CCCC2CCCC2)C1=N,nt,65*,nt,nt,nt,-4,58*
O=C(NC(=S)Nc1ccc(N2CCN(C(=O)c3ccccc3)CC2)cc1)c1cccs1,-2,48*,90,i,92,0,56*
CC1(c2nnc(Cc3ccccc3)o2)CC(c2ccc([N+](=O)[O-])cc2)=NO1 (stereo unspecified),8,-1,94,i,117,nt,nt
NC(=O)CC(NC(=O)Cc1ccc(Cl)cc1)c1ccc(NC2CCCCCCC2)c([N+](=O)[O-])c1 (stereo unspecified),-4,2,98,i,102,nt,nt
CCOC(=O)C1CC(c2ccccc2)=NNC1=O (stereo unspecified),1,7,105,i,101,nt,nt
